We go through 40 compounds from PubChem BioAssay (NCI).

“And” between values parts separate entries of the source, which are not always exact repeats. Equal entries are not always repeated. About 83,000 compounds went through this panel and 20% of them were active in at least one assay; those are over-represented in the sample as a whole.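 Single-concentration screen, 48 h exposure, 96-well plates. Endpoint: percent growth. Below 10 = active.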 The source made the active and inactive calls. Where a SMILES comes first, the peptide text is derived from it.

In this test the test system is NCI-H23 lung. In words: NCI-60 one-dose screen, 48 h (100 = growth as untreated, 0 = no growth, -100 = all killed). As to conditions: 10 µM unless noted. How it is done:
Growth inhibition of the NCI-H23 human Non-Small Cell Lung tumor cell line is measured as a screen for anti-cancer activity. Cells are grown in 96 well plates and exposed to the test compound for 48 hours. Compounds are tested at a single concentration, which is 10^-5 M for most compounds. The reported endpoint is percent growth (GI% or GIPRCNT), where numbers from 0 - 100% represent growth inhibition, and numbers from -100% - 0 represent cell death. For example, a value of 40 represents 60% growth inhibition. A value of 0 means no net growth occurred over the course of the experiment. A value of -40 indicates 40% of cells at the beginning of the experiment died by the end of the experiment. A value of -100 means all cells are dead at the end of the experiment.
NCI-60 Human Tumor Cell Lines Screen was performed using the standard one-dose NCI protocol, which is described in more detail at https://dtp.cancer.gov/discovery_development/nci-60/default.htm.
Compounds with GIPRCNT values below 10 were considered active. Activity score was based on GIPRCNT using the following formula: […]
Score is 0 for GIPRCNT values of 100 or above, 50 for GIPRCNT values of 0, and 100 for GIPRCNT values of -100.
Consider `CCCCOc1ccc(Nc2cc(Cl)ccc2C(=O)O)cn1`, for which the growth is 103% (inactive) and 92.9% (inactive).

On to `c1ccc(CNCCNCc2ccccc2)cc1`, for which the growth is 117% (inactive).

As to `c1ccc(-c2nc3ccccc3s2)cc1`, the growth is 88.2% (inactive).

For `OCC1OC(O)C(O)C(O)C1O` (stereo not given), the growth was 102% (inactive).

As for `CN(C)c1ccc(/C=C\C(=O)c2ccccc2)cc1`, the growth is 98.4% (inactive) and 91% (inactive) and 97.5% (inactive).

Consider `OCCN1CCCCCCC1`, for which the growth was 105% (inactive).

`Cc1cc(-c2cc(C)c(O)c(C)c2)cc(C)c1O`: the growth was 87.3% (inactive).

As to `O=C(O)/C=C\C(=O)Nc1cccc2ccccc12`, the growth is 106% (inactive) and 91.4% (inactive).

In the case of `N#CC(C#N)N=Nc1ccc(Cl)cc1`, the growth is 36.5% (inactive).

With `Cc1cc(-c2ccc(N=Nc3ccc4c(S(=O)(=O)O)cc(S(=O)(=O)O)c(N)c4c3O)c(C)c2)ccc1N=Nc1ccc2c(S(=O)(=O)O)cc(S(=O)(=O)O)c(N)c2c1O`, the growth is 81.7% (inactive).

In the case of `CCCCOC(=O)/C=C\C(=O)NC(N)=O`, the growth is 85.7% (inactive).

Turning to `Nc1ncnc2c1ncn2C1OC(COP(=O)(O)O)C(O)C1O` (stereo not given), the growth was 110% (inactive).

Turning to `NC1CCC(C(=O)O)CC1` (stereo not given), the growth is 111% (inactive) and 108% (inactive).

For the compound `CC1CCC2(OC1)OC1CC3C4CC=C5CC(O)CCC5(C)C4CCC3(C)C1C2C` (stereo not given), the growth was 104% (inactive).

Turning to `CC[C@H](CC[C@@H](C)[C@H]1CC[C@H]2[C@@H]3CC=C4C[C@@H](O)CC[C@]4(C)[C@H]3CC[C@]12C)C(C)C`, the growth was 5.59% (active) and 96.6% (inactive).

For the compound `CC(C)(O)C(=O)O`, the growth was 106% (inactive).

`O=C(O)CCCl`: the growth is 108% (inactive).

As to `O=C1CSC2=NCCN12`, the growth is 87.7% (inactive) and 90% (inactive).

Take `Cn1cnc([N+](=O)[O-])c1Sc1ncn[nH]1`: the growth was 91.7% (inactive).

Take `O=C1OC(C(O)C(O)CO)C(O)=C1O` (stereo not given): the growth was 113% (inactive) and 98.1% (inactive).

For the compound `Cc1ccc(=O)[nH]n1`, the growth is 97.8% (inactive) and 98.7% (inactive).

Take `Oc1ccc(Cc2ccccc2Cl)c(O)c1`: the growth was 89.5% (inactive).

As for `O=C1OC(c2ccccc2)=N/C1=C\c1ccccc1`, the growth is 99.8% (inactive).

Turning to `CC(=O)Nc1ccc(S(N)(=O)=O)cc1`, the growth is 100% (inactive).

With `CCCCCCCCCCNC(=O)CI`, the growth is -48.8% (active).

On to `COc1ccc(Nc2ccc3ccccc3c2)cc1`, for which the growth is 81.5% (inactive).

`NC(=O)NCCCC(N)C(=O)O` (stereo not given): the growth is 103% (inactive).

Turning to `O=C(/C=C/c1ccccc1)c1ccccc1`, the growth was 84.6% (inactive).

Consider `COc1ccc(C(=O)CC(c2ccccc2)C(C#N)c2ccccc2)cc1` (stereo not given), for which the growth is 88.4% (inactive).

`CC(C)C(C)(C)c1ccc(O)cc1`: the growth is 103% (inactive).

As to `CC1CCC(C(C)C)C(NNC(N)=O)C1` (stereo not given), the growth was 106% (inactive).

For `CCOC(=O)c1c(C)cc(=O)oc1C`, the growth is 101% (inactive).

As for `O=C(CO)C(O)C(O)C(O)C(O)CO` (stereo not given), the growth is 104% (inactive) and 102% (inactive).

As for `CCN(CCNS(C)(=O)=O)c1ccc(N)c(C)c1`, the growth is 99.2% (inactive) and 85.9% (inactive).

With `O=CN1CCCCC1`, the growth was 91.5% (inactive).

On to `NC(Cc1ccccc1)C(=O)NC(Cc1ccccc1)C(=O)O` (stereo not drawn) (H-Phe-Phe-OH; configuration not given here), for which the growth was 97.1% (inactive) and 105% (inactive).

In the case of `CCCCNc1ccc(Nc2ccccc2)cc1`, the growth was 41.7% (inactive).

As to `O=[N+]([O-])c1cccc(SSc2cccc([N+](=O)[O-])c2)c1`, the growth is 98.8% (inactive).

For the compound `ClCCOCCOc1ccc(C2CCCCC2)cc1`, the growth was 113% (inactive).

For the compound `O=c1n(CC2CO2)c(=O)n(CC2CO2)c(=O)n1CC1CO1` (stereo not given), the growth is 69.2% (inactive).
